# Results with a measured potency or affinity are listed apart. Calls of active or inactive are those of the source.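 The calls were made as follows: active = cell killing whose fitted half-effect concentration is at most twice the top valid dose tested; inconclusive = flat curve with 30 to 70% killing, or a poor fit; inactive = effect in the rising direction, plus the rest.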
# Assay: A549 cell cytotoxicity, dose response, cytotoxicity control, ATP luminescence, cherry-pick, set 2 (AID 1053124);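 also: 0% = neutral control wells and -100% = mitoxantrone 10 µM positive control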
# Conditions: A549 viability, ATP luminescence (CellTiter-Glo), 72 h; series mostly up to 26 µM; activity change, negative = cytotoxicity: at the top concentration
row,SMILES,"activity change, negative = cytotoxicity"
1,C=Cc1ccc(Cn2c(C)c(C(=O)NCc3cccc(C)c3)sc2=O)cc1,0.662% (inactive)
2,CCCOc1ccc(NC(=O)c2c(-c3ccccc3)noc2C)cc1,-4.14% (inactive)
3,Cc1c(C(=O)NCc2ccc(Cl)c(Cl)c2)sc(=O)n1Cc1cccc(F)c1,-10.2% (inactive)
4,Cn1nc(-c2ccc(Cl)cc2)c2cc(C(=O)N3CCN(c4ccccc4)CC3)sc21,-7.43% (inactive)
5,CCc1nc(SCC(=O)c2ccccc2)c2ccccc2n1,0.308% (inactive)
6,CCC(C)n1c(=N)c(C#N)cc2c(=O)n3cccc(C)c3nc21 (stereo not drawn),-3.92% (inactive)
7,CCn1c(=N)c(S(=O)(=O)c2ccccc2)cc2c(=O)n3ccccc3nc21,-10.9% (inactive)
8,COCc1cc(C)nc(SCC(=O)Oc2ccc(Cl)cc2)c1C#N,-8.18% (inactive)
9,COc1ccc(C(=O)c2sc3nc(-c4ccc(OC)cc4)ccc3c2N)cc1,-7.45% (inactive)
10,CCC(C)NC(=S)N1CCN(Cc2ccc3c(c2)OCO3)CC1 (stereo not drawn),1.85% (inactive)
11,CCCn1c(=N)c(S(=O)(=O)c2ccccc2)cc2c(=O)n3ccccc3nc21,-7.19% (inactive)
12,N#C/C(=C\c1ccc(N2CCOCC2)o1)C(=O)NCCc1ccccc1,-8.25% (inactive)
13,O=C(O)c1ccc(N2N=C(c3ccccc3)CC2c2ccccc2)cc1 (stereo not drawn),-7.85% (inactive)
14,O=C1CCc2cc(S(=O)(=O)NC(Cc3ccccc3)C(=O)NCCC3=CCCCC3)ccc2N1 (stereo not drawn),8.84% (inactive)
15,Cc1ccc(-n2c(C)cc(/C=N/NC(=O)Cn3c4ccccc4c(=O)c4ccccc43)c2C)cc1,-3.65% (inactive)
16,CC1CCN(C(=O)COc2cccc3c2CCN(Cc2ccccc2)C3=O)CC1,-1.26% (inactive)
17,Cc1cc2cc(CNC(=O)c3ccco3)ccc2n1C,-11% (inactive)
18,NC(=O)c1c(NC(=O)Cc2ccccc2)sc2c1CCN(Cc1ccccc1)C2,-6.11% (inactive)

# — PubChem BioAssay AID1053124 (Broad Institute, 2014)
